Methyltransferases – Primary Screen for Target Class Profiling of Small Molecule Inhibitors of Methyltransferases. purified enzyme, MTase-Glo SAH luminescence; stronger effect = lower value. calls only at 40 µM. actives 3.9% (n = 25,000). AID 1745853, 2022; call rule not given here
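Each enzyme was reacted with SAM and its substrate, with compounds tested once at 40 uM; SAH formed was read by MTase-Glo luminescence.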
MTase-Glo counter – detection enzyme interference, methyltransferase counter-screen; shares compounds with Methyltransferases; MTase-Glo coupled enzymes, SAH conversion luminescence, no MTase; Potency, µM (top dose mostly 57.3 µM), for the others: at the top dose activity change, negative = inhibition, usual class: inhibitors; actives 6% (n = 180); AID 1745851; active means well fitted inhibition curve with a large enough effect; inconclusive means small, poorly fitted or top-dose-only effect; further: potency means the concentration at half of the fitted maximal effect
Active calls of the source: *; i = inactive; ? = inconclusive; + = active, no number; [ ] = remark or other dose. Many of the other results were omitted from the sample, so hits are more common in it than they were. On the % scale 0 is the no-effect control and ±100 the full control effect.

SMILES | Methyltransferases | others
CC(=O)N1CC[C@H](c2nc3ccc(C#N)cc3[nH]2)C1 | i
CC(C)C1c2cccn2CCN1C(=O)Nc1cccc(C(F)(F)F)c1 (stereo not drawn) | i
COc1ccc2cc3n(c2c1)CC(C)(C(=O)NC1CCCCCC1)N(CCN1CCOCC1)C3=O (stereo not drawn) | i
CC1CCC2(C)C(CC(O)C(O)C23CO3)C1(C)CCC1=CC(=O)OC1O (stereo not drawn) | i
COc1ccc(-c2cc(C(=O)NCc3cccnc3)c3c(c2)N(C)CCO3)cc1OC | + | MTase-Glo counter=5%[85.7 µM]
CCCCN1C(=O)c2cc(C(=O)NCCN3CCN(CC)CC3)nn2CC1(C)C(=O)NC1CCCC1 (stereo not drawn) | i
CC(C)CCNC(=O)C1c2c(n(C)c3ccccc23)SCC(=O)N1Cc1cccs1 (stereo not drawn) | i
Cc1c(Cl)cccc1N1C(=O)c2cc(-c3cccs3)nn2CC1(C)C(=O)NC1CCCCC1 (stereo not drawn) | i
COCCNC(=O)CCc1nnc2n(Cc3ccc(Cl)cc3)c(=O)c3ccccc3n12 | i
COc1cccc(CNC(=O)c2ncn3c2C(=O)N(C2CC2)C(C)(C(=O)NCc2ccc(F)cc2)C3)c1 (stereo not drawn) | i
COc1ccc(NC(=O)c2nc3sccn3c2-c2cccc(OC)c2)cc1 | i
CCc1ccccc1N1C(=O)c2cc3ccccc3n2CC1(C)C(=O)NCCC(C)C (stereo not drawn) | i
O=C(c1cc(-c2ccccc2)n[nH]1)N1CCc2c(nc(-c3ccccc3)[nH]c2=O)C1 | + | MTase-Glo counter=4%
CCOCCCN1C(=O)c2cc3sccc3n2CC1(C)C(=O)NC1CCCCCCC1 (stereo not drawn) | i
COc1ccc(CNC(=O)Cn2nc3n(CCCOC(C)C)c(=O)c4ccccc4n3c2=O)cc1 | i
COc1ccc(CCN2C(=O)c3ccccc3CC2(C)C(=O)NC2CCC(C)CC2)cc1OC (stereo not drawn) | i
O=C(Cn1ccc2cc(S(=O)(=O)N3CCCC3)ccc21)NCCc1ccccc1Cl | i
CC1(C(=O)NCc2ccccc2)Cn2c(nc3ccccc32)C(=O)N1Cc1ccc(Cl)cc1 (stereo not drawn) | i
CC(C)c1cccc2c(-c3ccccc3)cc(-c3ccc(-c4ccc(C(=O)O)cc4)[nH]3)nc12 | +
COc1cccc(Nc2ccnc(-c3nnc(C)n3C3CCCCC3)c2)c1 | + | MTase-Glo counter=-4%[85.7 µM]
CC(=O)NC1CCN(C(=O)c2coc(COc3cccc(C(F)(F)F)c3)n2)C1 (stereo not drawn) | i
CCOc1ccccc1CN1C(=O)c2cc3sccc3n2CC1(C)C(=O)NC1CCCC1 (stereo not drawn) | i
Cc1cccc(NC(=O)CSc2nnc3n(CC(C)C)c(=O)c4ccc(Cl)cc4n23)c1 | i
OC[C@H]1O[C@@H](OC(CCCCc2ccc(O)cc2)CCc2ccc(O)cc2)[C@H](O[C@@H]2OC[C@](O)(CO)[C@H]2O)[C@@H](O)[C@@H]1O (stereo partly drawn) | i
Cc1ccc(CNC(=O)c2ccc3c(=O)nc4c(-c5ccc(C)cc5)n[nH]n4c3c2)cc1 | i
SMILES | Methyltransferases | others
Cc1cc2c(cc3n2CC(C)(C(=O)NC2CCCCCC2)N(Cc2ccccc2)C3=O)o1 (stereo not drawn) | i
COc1ccnc(-c2nnc3ccc(Nc4cc(OC)c(OC)c(OC)c4)nn23)c1 | + | MTase-Glo counter=-4%[85.7 µM]
COc1ccc(CNC(=O)C2(C)Cn3cnc(C(=O)Nc4ccc(Cl)cc4F)c3C(=O)N2C2CC2)cc1 (stereo not drawn) | i
CC1(C(=O)NC2CCCCCC2)Cn2nc(C3CC3)cc2C(=O)N1Cc1ccc2c(c1)OCO2 (stereo not drawn) | i
C=C1CC2OC(=O)C(COC)C2C(OC(=O)/C(C)=C\C)CC2(C)OC1=CC2=O (stereo not drawn) | i
CCc1ccc(NC(=O)N2CCn3c(C)ccc3C2CC)cc1 (stereo not drawn) | i
COc1ccc(-c2cc3n(n2)CC(C)(C(=O)NC2CCCCC2)N(CC2CCCO2)C3=O)cc1 (stereo not drawn) | i
CCCNc1cc(N2CCC(CCC(=O)NCCN3CCCCCC3)CC2)ncn1 | + | MTase-Glo counter=1%
CCCn1c(=O)c2ccc(C(=O)NC(C)C)cc2n2c(=O)n(Cc3cccc(F)c3)nc12 | i
